# According to PubChem BioAssay AID720697 (Broad Institute, 2013):
# Measured potencies and affinities stand elsewhere. Records with an inconclusive call do not appear. A number with no mark means an inactive call.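 Rule for the calls: active = signal loss with fitted half-maximal concentration at or below twice the top valid tested dose in every test run; inconclusive = runs disagree, flat 30 to 70% signal loss, or poor fit; inactive = all runs flat, opposite direction, or potency beyond limit.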
# Assay: HEK293T cytotoxicity, dose response, cytotoxicity control for miR-122 modulator project, cell-based, inhibitor set, cherry-pick, set 2 (AID 720697);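 note: 0% = median of neutral control wells and -100% = MG132 positive control wells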
# Details: HEK293T viability, CellTiter-Glo luminescence, 48 h; series mostly up to 26 µM; activity change, negative = cytotoxicity: at the top concentration
row,SMILES,"activity change, negative = cytotoxicity"
1,CNC(=O)C[C@H]1CC[C@@H]2[C@@H](COc3ccc(NC(=O)c4cccc(OC)c4)cc3C(=O)N2C)O1,125%
2,COc1ccc2[nH]c(=O)c(COC(=O)c3ccco3)cc2c1,18%
3,CCCCC(=O)OCC(=O)c1[nH]c(C)c(C(=O)OCC)c1C,58.2%
4,Cc1cc(C(F)F)n2ncc(C(=O)NCCc3ccccc3Cl)c2n1,8.15%
5,C/C=C/c1ccc([C@@H]2[C@@H](CNC(=O)c3ccncc3)N(C(=O)CC)[C@H]2CO)cc1,101%
6,CC(=O)Nc1ccc2c(c1)C(=O)N(C)[C@@H]1CC[C@H](CC(=O)NCCCN3CCOCC3)O[C@@H]1CO2,-0.596% [at 23.5 µM]
7,CC(=O)N1[C@H](CN(C(=O)c2ccc(F)cc2)C(C)C)[C@@H](c2ccccc2)[C@@H]1CO,113%
8,Cc1ccccc1-c1ccc([C@@H]2[C@H](CO)N3CCCCN(C(=O)Nc4cccc(F)c4)C[C@@H]23)cc1,140%
9,CCC(=O)N1[C@H](CN(C(C)C)S(C)(=O)=O)[C@@H](c2ccccc2)[C@@H]1CO,165% [at 23.5 µM]
10,O=C(NCCCN1CCCC1)c1ccc(CSCc2cccc(Cl)c2)o1,69.1%
11,CCC(=O)N(C)C[C@H]1Oc2cc(C#Cc3ccccc3)ccc2S(=O)(=O)N([C@H](C)CO)C[C@H]1C,43.2%
12,COc1ccc(S(=O)(=O)N(C)C[C@@H]2Oc3cc(-c4cccc(F)c4)ccc3S(=O)(=O)N([C@@H](C)CO)C[C@H]2C)cc1,127%
13,CCCC#Cc1ccc2c(c1)O[C@H](CN(C)C(=O)COC)[C@H](C)CN([C@@H](C)CO)S2(=O)=O,19%
14,C[C@@H]1CN([C@H](C)CO)S(=O)(=O)c2ccc(/C=C/c3ccccc3)cc2O[C@@H]1CN(C)C(=O)c1cccnc1,72.3%
